These results are taken from PubChem BioAssay (NCATS).

Results filed as inconclusive are left out. Unmarked numbers belong to inactive results. Activity calls are given as the source filed them. Calls follow the shape of the dose curve; as a rule, active = well fitted cell-killing curve with a large enough effect; inconclusive = small, poorly fitted or top-dose-only effect, or effect the other way; inactive = flat fitted curve, though single readings scatter.
Potency is read from the fitted curve at half-maximal effect.

This assay in a line: S16 Schwann cell viability assay (CellTiter-Glo assay) (AID 624031). Also: nearly all actives have a fitted effect of over 70% in size. As to conditions: S16 rat Schwann cells viability, 24 h; series mostly up to 57.5 µM; activity change, negative = cytotoxicity: at the top concentration. An excerpt: Charcot-Marie-Tooth-Association [CMTA]
National Center for Advancing Translational Sciences [NCATS]
Charcot-Marie-Tooth (CMT) disease was first characterized by Jean-Martin Charcot and Pierre Marie in France and, independently, by Howard Henry Tooth in England in 1886. CMT is one of the most common inherited neurological diseases, affecting approximately 1 in 2,500 Americans. […] The most prevalent type of CMT is known as CMT1A and caused by a duplication of the PMP22 gene which leads to over-expression of this protein. PMP22 is a glycosylated intrinsic membrane protein accounting for 2-5% of the myelin protein content, and its over-expression results in demyelination and subsequently axonal loss.
A pair of cellular transcription-based assays was developed in the S16 rat Schwann cell lines (Hai, M., et al., 2002) stably transfected with orthogonal reporters - firefly luciferase (Fluc) and beta-lactamase (beta-Lac) - whose expression is driven by an intronic regulatory element of the PMP22 gene (Jones, E.A., et al., 2011) to recapitulate endogenous expression of PMP22. A comprehensive library of approved drugs, the NCGC Pharmaceutical Collection (Huang, R., et al., 2011), was screened in the cross-validating platform of the orthogonal reporter assays to identify drug modulators inhibitory towards PMP22 expression.
A set of counter-screens was devised to address non-specific activity of the library. An ATP-dependent CellTiter-Glo assay (developed by Promega Corp) was utilized to control cell viability. In addition, biochemical Fluc enzyme assay was performed to assess direct inhibition of the Fluc enzymatic activity.
Hai, M., Muja, N., DeVries, G.H., Quarles, R.H. and Patel, P.I. Comparative analysis of Schwann cell lines as model systems for myelin gene transcription studies. J Neurosci Res, 2002. 69(4): pp 497-508
Huang, R., Southall, N., Wang, Y., Yasgar A., Shinn P., Jadhav, A. , Nguyen, D.-T. and Austin, C.P., The NCGC pharmaceutical collection: a comprehensive resource of clinically approved drugs enabling repurposing and chemical genomics. Sci Transl Med, 2011. 3(80): p. 80ps16.
Native S16 cells were seeded in white solid-bottom 1536 well plates at between 500-750 cells/6uL in DMEM medium containing 10% FBS, w/o phenol red. After overnight incubation at 37 degree Celsius/5% C02, 23 nL of compounds or DMSO were delivered to each well using a pin tool, followed by 24h-incubation at 37 degree Celsius/5% C02. Then one volume of CellTiter-Glo assay reagent (Promega) was added to each well for cell viability measured by a ViewLux plate reader (PerkinElmer). The % activity was determined by normalizing to the average readings from wells containing no cells relative to DMSO-treated cells (0% Activity). The concentration-effect curves were then classified based on curve quality (r2), response magnitude and degree of measured activity.
In general terms: In ATP-based viability assays light output follows the ATP content of the culture.
Consider `C[C@@]12CCC(=O)C=C1C=C[C@H]1[C@H]3CC[C@](O)(CCC(=O)O)[C@]3(C)CC[C@@H]12`, for which the “activity change, negative = cytotoxicity” value was 7.45% [at 25.7 µM]. Still for that read-out and setting: with `CN(C)C(=O)Oc1cc(OC(=O)N(C)C)cc([C@@H](O)CNC(C)(C)C)c1` the figure was 3.35% [at 25.7 µM]; with `CN(C)[C@@H]1C(=O)C(C(N)=O)=C(O)[C@]2(O)C(=O)C3=C(O)c4c(O)ccc(Cl)c4[C@](C)(O)[C@H]3C[C@@H]12`, -3.61% [at 25.7 µM]; with `CC(=O)O[C@H]1CC[C@@]2(C)C(=CC[C@@H]3[C@H]2CC[C@]2(C)C(=O)CC[C@H]32)C1`, -1.17% [at 25.7 µM].

In the case of `CNC(C)[C@@H](O)c1ccccc1` (stereo not given in full), the “activity change, negative = cytotoxicity” value is 3.4%. Same read-out and setting: with `C[N+]1(C)[C@@H]2CC[C@H]1CC(OC(=O)[C@@H](CO)c1ccccc1)C2` (stereo not given in full) the figure was 11.7% [at 25.7 µM]; with `CC(C)CC(CN)CC(=O)O` (stereo not given), -9.44%; with `O=C1C=C2C=CC3C[C@@]2(O1)C1CCCCN31` (stereo not given in full), -15.3%. Still for that read-out and setting: with `CCN[C@]1(c2cccs2)CCCCC1=O` the figure was -6.44% [at 25.7 µM]; with `C[C@]12CC[C@H](OS(=O)(=O)O)CC1=CCC1C2CC[C@]2(C)C(=O)CC[C@@H]12` (stereo not given in full), -12.1%; with `CC1=C2[C@@H]3OC(=O)[C@@H](C)[C@@H]3CC[C@]2(C)C=CC1=O`, -0.481%. Same read-out and setting: with `CN[C@@H](C)[C@H]1CC[C@@H](N)[C@@H](O[C@@H]2[C@@H](O)[C@@H](O[C@H]3OC[C@@](C)(O)[C@@H](NC)[C@@H]3O)[C@H](N)C[C@@H]2N)O1` (tested in a mixture with another compound) the figure was 8.49% [at 25.7 µM]; with `CC([C@H](O)c1ccccc1)N(C)C` (stereo not given in full), -2.67%. With `CC(=O)OC1C[C@H](O[C@@H]2C(O)C[C@H](O[C@@H]3C(O)C[C@@H](OC4CC[C@]5(C)C(CCC6C5CC(O)[C@@]5(C)C(C7=CC(=O)OC7)CC[C@@]65O)C4)OC3C)OC2C)O[C@H](C)[C@H]1O[C@H]1OC(CO)C(O)C(O)C1O` (stereo not given in full), the “activity change, negative = cytotoxicity” value is -2.23%. Turning to `C[C@H](NC(C)(C)C)C(=O)c1cccc(Cl)c1`, the “activity change, negative = cytotoxicity” value was -3.08%. As to `C[C@]12CC[C@H](O)CC1=CCC1C2CC[C@]2(C)C(=O)CC[C@@H]12` (stereo not given in full), the “activity change, negative = cytotoxicity” value was 1.59%. On to `C[C@@]12CC[C@H]3[C@@H](CC[C@@H]4C[C@H]5S[C@H]5C[C@]43C)[C@H]1CC[C@H]2O`, for which the “activity change, negative = cytotoxicity” value is 0.208% [at 25.7 µM]. On the same count and under the same terms, with `C[C@H](N)[C@@H](O)c1ccccc1` the figure was 5.59% [at 25.7 µM]; with `CCN(CC)C(=O)N[C@@H]1C[C@@H]2c3cccc4[nH]cc(c34)C[C@H]2N(C)C1`, -0.528%. The same measure, in the same setting: then `CC[C@@]1(c2ccc(N)cc2)CCC(=O)NC1=O`, with 0%; and `Oc1ccc2c3c1O[C@H]1[C@@H](O)CC[C@@]4(O)C(C2)N(CC2CCC2)CCC314` (stereo not given in full), with 1.77%; and `CC[C@@H]1[C@@H]2C[C@H]3[C@H]4N(C)c5ccccc5[C@@]45C[C@@H]([C@@H]2[C@@H]5O)N3[C@H]1O`, with -4.7% [at 25.7 µM].

For `CCC(C)C1O[C@]2(C=CC1C)CC1CC(C/C=C(\C)[C@H](OC3CC(OC)C(O[C@H]4CC(OC)[C@@H](O)C(C)O4)C(C)O3)[C@@H](C)/C=C/C=C3\COC4C(O)C(C)=C[C@H](C(=O)O1)[C@@]34O)O2` (stereo not given in full), the “activity change, negative = cytotoxicity” value is 23.1%. With `C[N+]1([O-])[C@@H]2CC(OC(=O)[C@@H](CO)c3ccccc3)C[C@@H]1[C@H]1O[C@H]12` (stereo not given in full), the “activity change, negative = cytotoxicity” value was -2.08%. Same read-out and setting: with `C[C@@H]1O[C@H](O[C@@H]2C=C3CC[C@H]4[C@@H](CC[C@]5(C)[C@@H](c6ccc(=O)oc6)CC[C@]45O)[C@@]3(C)CC2)[C@@H](O)[C@H](O)[C@@H]1O` the figure was 4.82% [at 25.7 µM]. On the same count and under the same terms, then `NCC[C@H](O)C(=O)N[C@H]1C[C@@H](N)[C@@H](O[C@H]2O[C@@H](CN)[C@@H](O)[C@@H](O)[C@@H]2N)[C@@H](O[C@H]2O[C@@H](CO)[C@@H](O)[C@@H]2O)[C@@H]1O`, with 1.82% [at 25.7 µM].

As to `CC[C@]1(c2cccc(O)c2)CCCCN(C)C1`, the “activity change, negative = cytotoxicity” value is 12.3% [at 25.7 µM]. Consider `ClC1=C(Cl)C2(Cl)C3C4CC(C5OC45)C3C1(Cl)C2(Cl)Cl` (stereo not given), for which the “activity change, negative = cytotoxicity” value was 10.2%.

As to `C[N+]1([O-])[C@@H]2CC[C@H]1CC(OC(=O)[C@@H](CO)c1ccccc1)C2` (stereo not given in full), the “activity change, negative = cytotoxicity” value was -23.8% [at 25.7 µM]. Regarding `CO[C@@H](COC(N)=O)C1=C(N2CC2)C(=O)C(C)=C(N2CC2)C1=O`, the Potency was 32.2 µM (active). For `C=CC1CN2CCC1CC2C(OC(=O)OCC)c1ccnc2ccc(OC)cc12` (stereo not given), the “activity change, negative = cytotoxicity” value is 1.19%. Same read-out and setting: then `COc1cc(N)c(Cl)cc1C(=O)N[C@@H]1CN2CCC1CC2`, with 2.06%. For `CNC[C@H](O)c1ccc(O)cc1`, the “activity change, negative = cytotoxicity” value was 3.81% [at 25.7 µM].

Consider `CNC(C)[C@@H](O)c1ccc(O)cc1` (stereo not given in full), for which the “activity change, negative = cytotoxicity” value is -7.82%. As to `[Hg+][c]1ccccc1`, the Potency is 1.14 µM (active). On to `CCNC[C@H](O)c1cccc(O)c1`, for which the “activity change, negative = cytotoxicity” value is 6.03% [at 25.7 µM]. Take `C[C@H]1CN(C2CCC(C#N)(c3ccc(F)cc3)CC2)CC[C@@]1(C(=O)O)c1ccccc1` (stereo not given in full): the “activity change, negative = cytotoxicity” value is 4.16% [at 25.7 µM]. The same measure, in the same setting: then `C[C@]12CC[C@H]3[C@@H](CCC4=CC(=O)CC[C@@]43C)[C@@H]1CC[C@@H]2O`, with 0.682%. Take `O=c1ccc2cc(O[C@H]3O[C@@H](CO)[C@@H](O)[C@@H](O)[C@@H]3O)c(O)cc2o1`: the “activity change, negative = cytotoxicity” value was 13.6% [at 25.7 µM]. Still for that read-out and setting: with `CC(=O)OCC(=O)[C@@H]1CC[C@H]2[C@H]3CC[C@H]4C[C@@H](O)CC[C@]4(C)[C@@H]3C(=O)C[C@@]12C` the figure was -28.7% [at 25.7 µM].
